Screens from PubChem.
Rows were chosen to be rich in hits. Some 5.3% of all compounds tested hit in one or more screens of this group.
HIF act – HIF pathway transcriptional activators, primary screen, cell-based, U2OS HRE-luciferase, luminescence | U2OS HRE-luciferase reporter; normalized: DMSO 0%, desferrioxamine 100% | activation, % at 7.5 µM (by protocol) | 300,000 compounds, 0.32% hits;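 active means mean activation of at least 10% of the iron chelator positive control signal, with at least half of replicates also reaching 10%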
ALR H2O2 inh – inhibitors of human ALR sulfhydryl oxidase, primary screen, biochemical, H2O2 detection, HRP-luminol luminescence, single point; FAD-linked sulfhydryl oxidase ALR (Homo sapiens), P55789; purified ALR, DTT oxidation; inhibition, % (concentration not given with the values); 290,000 compounds, 3.8% hits; AID 485317, 2010;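 active means mean replicate inhibition above about 79%, with every replicate also reaching it, limit read from the data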
Target sequence (P55789 whole entry, looked up): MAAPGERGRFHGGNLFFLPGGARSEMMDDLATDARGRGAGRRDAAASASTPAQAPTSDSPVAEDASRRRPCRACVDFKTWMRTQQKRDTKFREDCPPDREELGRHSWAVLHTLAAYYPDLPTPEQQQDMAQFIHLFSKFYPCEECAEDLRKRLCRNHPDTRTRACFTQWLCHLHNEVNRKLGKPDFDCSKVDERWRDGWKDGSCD
M18AAP inhibitor – PfM18AAP inhibitors, malaria aminopeptidase, primary screen, biochemical, QFRET, recombinant enzyme; M18 aspartyl aminopeptidase (Plasmodium falciparum 3D7); H-Glu-NHMec fluorogenic cleavage; inhibition, % at 7.35 µM; 290,000 compounds, 1.2% hits; AID 1822, 2009;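 active means inhibition above the campaign mean inhibition over all tested compounds plus 3 SD, cut at about 28% in these data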;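 further: 0% = plate median of test compound wells and 100% = 2 mM ZnCl2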
Mot1-301 SUMO – yeast Mot1-301 growth rescue at high temperature, primary screen, SUMOylation pathway inhibitor project, S. cerevisiae, ATP luminescence, 38.5C. S. cerevisiae Mot1-301 growth rescue; percent above DMSO median, 100 means doubled. growth rescue, % at 18.8 µM. 320,000 compounds, 1% hits. AID 2716, 2010;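 active means every valid replicate shows activation above 250% relative to neutral control wells; inactive means the rest, any valid replicate at or below 250%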;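 further: OY570 slx delta 5 strain wells were the positive control but not used for scaling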
Starred values were filed as active, the others as inactive; nt = not tested or not shown.

SMILES	HIF act	ALR H2O2 inh	M18AAP inhibitor	Mot1-301 SUMO
Cc1cc(C)c(NC(=S)N(CCN(C)C)Cc2cccs2)c(C)c1	0	nt	1	134
CC(=O)C[C@H]1c2cc(F)ccc2S(=O)(=O)N1c1ccc(N(C)C)cc1	2	nt	nt	-7
CCOC(=O)C1C(=O)CC(C)(O)C(C(=O)OCC)C1c1ccc(N(CC)CC)cc1 (configuration not stated)	0	98*	-2	-20
Cc1nn(C)cc1C(=O)/C=C/c1ccc([N+](=O)[O-])cc1	0	84*	5	0
COc1cccc(-c2nc(CCl)cs2)c1	2	99*	-4	-13
O=c1c(Cl)c(NCc2ccc(F)cc2)cnn1C12CC3CC(CC(C3)C1)C2	0	-1	5	99
O=C1C(Cl)=C(Nc2ccc3cn[nH]c3c2)C(=O)c2ccccc21	-20	-106	47*	1
Fc1cccc(Cl)c1CNn1cn[nH]c1=S	0	82*	19	459
COc1ccc(Cl)cc1NC(=S)NNC(=O)c1cccnc1	0	89*	-5	141
CCOc1ccc(C2C(C#N)=C(N)SC(N)=C2C#N)c(OCC)c1	0	10	10	-16
Cc1cc(C(=O)O)cc(Br)c1N	0	-3	2	326*
CCOC(=O)C1(Cc2cccc(Cl)c2)CCCN(C(=O)CCSC)C1 (configuration not stated)	-18	3	-4	-14
CCN(CC)CCCn1c2c(c(SCC(=O)Nc3nc(C)cs3)nc1=O)CCC2	0	-235	nt	-15
NS(=O)(=O)c1ccc(CCNc2nc3c(-c4cccc(F)c4)nnn3c3ccccc23)cc1	0	-5	2	546*
COCCn1nnnc1C(c1ccccc1OC)N1CCN(c2ccccc2)CC1 (configuration not stated)	0	84*	-7	842
CCOC(=O)c1cc(C)sc1NC(=O)CN1CCN(C(=O)C2CCCO2)CC1 (configuration not stated)	0	96*	2	0
COc1ccc(-c2cc(C(F)(F)F)nc(S(=O)(=O)CCC(=O)N3CCOCC3)n2)cc1	0	90*	16	-8
O=C(/C=C/c1ccco1)Nc1ccc(Cl)c(S(=O)(=O)N2CCOCC2)c1	0	1	4	-21
CCOC(=O)Cn1nc(C)c(NC(=O)c2ccc(Br)o2)c1C	0	nt	2	5
CCn1c(CCn2c3ccccc3c3ccccc32)n[nH]c1=S	-1	88*	11	-17
CCCCN1CC(=O)N2[C@H](c3ccc(Cl)cc3)[C@@H]3C(=O)N(CC)C(=O)[C@@H]3[C@]2(C)C1=O	0	nt	-11	-16
COc1cc(C(=O)N/N=C/c2ccc(OC(=O)c3ccccc3Cl)c(OC)c2)ccc1O	-1	14	3	-11
Cc1ccc(Cn2cc(/C=N/Nc3ccc([N+](=O)[O-])cn3)c3ccccc32)cc1	0	-6	54*	25
C/C(=C/c1ccccc1)C(=O)N1CCC(C)CC1	1	-3	-1	-1
Oc1ccccc1/C=N/n1c(-c2ccccc2)n[nH]c1=S	-2	98*	26	13
SMILES	HIF act	ALR H2O2 inh	M18AAP inhibitor	Mot1-301 SUMO
COC(=O)c1ccc(N2NC(=O)/C(=C/c3cc(OC)c(O)c(OC)c3)C2=O)cc1	1	73	31*	21
Cc1ccccc1Cn1nnc(-c2ccc(F)cc2)n1	-1	93*	-7	2
COc1ccc(-c2cn[nH]c2N)cc1OC	0	99*	9	-7
O=C(CSc1nc2ccccc2c(=O)[nH]1)Nc1ccc(S(=O)(=O)N2CCCC2)cc1	-1	50	-1	8
O=C(Cn1nnc(-c2ccccc2F)n1)OCC(=O)c1ccccc1	-1	93*	5	-16
NC(=S)N/N=C/c1c[nH]c2ccc(OCc3ccccc3)cc12	0	99*	27	5
Cn1c(=O)c2sccc2n(Cc2ccccc2)c1=O	-1	-6	2	0
Cc1nc(-c2ccccc2)sc1-c1n[nH]c(=S)n1C	0	92*	5	-35
O=C(OCc1ccccc1)Oc1cncc(C(=O)O)c1	1	98*	3	-9
N#Cc1ccc(CN2C=NS(=O)(=O)c3ccccc32)cc1	1	-3	-3	-7
Cc1noc(NS(=O)(=O)c2ccc(NC(=O)/C=C/c3ccc(Br)cc3)cc2)c1C	nt	91*	-14	12
